An excerpt weighted towards active compounds, which were near 12% of everything screened.
FMDV inh – High Throughput Screening for Foot and Mouth Disease Virus Antivirals; 410,000 tested, 1.2% active; AID 1159524, 2015; Potency, µM (titrated, usually from 57.9 µM), inactives show at the highest dose activity change, negative = inhibition, hits mostly inhibitors; FMDV antiviral cell-based qHTS; calls by dose curve; tested in HEK293T cells; also: read-out not given here; potency is read from the fitted curve at half-maximal effect; % is scaled to controls: 0 for no effect and ±100 for the full control effect; nearly all actives have a fitted effect of over 45% in size
Sm TGR inh – qHTS Assay for the Inhibitors of Schistosoma Mansoni Peroxiredoxins; Schistosoma mansoni thioredoxin glutathione reductase (TGR), Q962Y6; purified TGR, DTNB reduction, TNB absorbance 405 nm; Potency, µM (highest dose often 114 µM), inactives show top-dose activity change, negative = inhibition, hits mostly inhibitors; 360,000 tested, 3% active; active = well fitted inhibition curve with a large enough effect; inconclusive = small, poorly fitted or top-dose-only effect; inactive = no such curve, though single readings can be large or run the other way; also: potency is read from the fitted curve at half-maximal effect; % is scaled to controls: 0 for no effect and ±100 for the full control effect; nearly all actives have a fitted effect of over 60% in size
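Kinetic colorimetric format: TGR-catalysed, NADPH-driven DTNB reduction monitored via TNB absorbance. Enzyme dispensed at 20 nM; compound exposure 15 min at room temperature before reaction start.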
Cycloheximide cs – Cycloheximide Counterscreen for Small Molecule Inhibitors of Shiga Toxin; cell reporter, cycloheximide protein synthesis inhibition counterscreen; max response, %; 300,000 tested, 12% active; AID 2314, 2010; in the data active = max response mostly above about 13%, no sharp cut-off; inactive = mostly below about 14%; also: read at 38.3 µM for the half of the compounds with a filed dose; 0% is about no effect
Shiga toxin inh – A qHTS for Small Molecule Inhibitors of Shiga Toxin; Vero cells, Shiga toxin protein synthesis inhibition reporter; inhibition, % at 38.7 µM; 290,000 tested, 9.2% active; in the data active = inhibition mostly above about 28%, no sharp cut-off; inactive = mostly below about 43%; also: 0% is about no effect
Starred values were filed as active, the others as inactive; ? = inconclusive; nt = no result shown.

SMILES	FMDV inh	Sm TGR inh	Cycloheximide cs	Shiga toxin inh
COC(=O)CN1C(=O)C(C)(C)c2cc(S(=O)(=O)Nc3ccc(C(C)C)cc3)ccc21	18%	11%	nt	nt
Cc1ccc(C(=O)CNc2ccc(Br)cc2)cc1	42%	1%	10	44*
Cc1cccc(NC(c2ccc(C)s2)c2ccc3ccc(C)nc3c2O)n1 (stereo not given)	?	45µM*	-4	-12
CCCCN(C(=O)/C=C/c1ccco1)c1c(N)n(Cc2ccccc2)c(=O)[nH]c1=O	3%	?	-3	-3
COc1ccc(C(=O)NN)cc1	18%	-6%	24*	59
CCCOC(=O)c1ccc(NC(=O)C2CCCO2)cc1 (stereo not given)	63%	-10%	39*	66*
CCCOc1ccc(-c2cn3ccccc3n2)cc1	-54%	0%	3	18
O=C(COC(=O)c1ccco1)NCc1ccc2c(c1)OCO2	14%	4%	10	33
COc1ccc2cc(/C=C/C(=O)c3ccco3)c(Cl)nc2c1	nt	45µM*	38*	91
N#Cc1ccc(NCCNCC(=O)N2N=CCC2C#N)nc1 (stereo not given)	nt	nt	1	61
Nc1nc(SCC(=O)NCCOCCO)nc2sc3c(c12)CCCC3	19%	0%	6	33
CCCCNC(=S)N/N=C/c1cc(C)ccc1C	-3%	6%	-2	-4
O=C(NNC(=S)Nc1ccccc1)c1ccco1	26%	-16%	12	19
Cc1cccc(C)c1NC(=O)C(=O)NCC(c1ccc2c(c1)OCO2)N1CCOCC1 (stereo not given)	1%	9%	nt	nt
CCCn1cc(S(=O)(=O)c2ccccc2)c(=O)c2cc(F)c(N3CCCC(C)C3)cc21 (stereo not given)	-20%	0%	nt	nt
CCOc1ccc(C(=O)Nc2cccc([N+](=O)[O-])c2)cc1Br	7%	-4%	20*	16
Cc1noc(C)c1-c1ccc2ncnc(NCc3cccc(Cl)c3)c2c1	nt	nt	7	9
COc1cc(/C=N\Nc2nc3ccccc3[nH]2)cc(OC)c1OC	-18%	6%	34*	76
COc1ccc2cc(CN(CC3CCCO3)S(=O)(=O)c3ccc(C(C)=O)cc3)c(=O)[nH]c2c1 (stereo not given)	nt	-15%	19*	64*
Cc1cc(C)c2c(c1)c(C)cc1nnc(SCC(=O)c3ccc(F)cc3)n12	-8%	1%	nt	nt
O=C(OCC(=O)N1CCCC1)c1ccc(O)cc1	21%	-1%	11	32
O=C(NCc1ccco1)c1nc2ccccc2s1	55%	3%	23*	77*
COC(=O)c1cc2sc(Cl)cc2n1Cc1nc(-c2ccccc2F)oc1C	-16%	-6%	nt	nt
N#Cc1c(NC(=O)C2CC2)sc2c1CCCCC2	28%	-29%	31*	37*
Cn1cccc1CNC(=O)Nc1ccc(Cl)c(Cl)c1	0%	-22%	37*	86
SMILES	FMDV inh	Sm TGR inh	Cycloheximide cs	Shiga toxin inh
CN(N=Nc1cccc([N+](=O)[O-])c1)c1ccccc1	8%	30%	57*	88*
CCOc1ccccc1NC(=O)Cn1c(=O)n(-c2ccccc2)c(=O)c2c1c1cc(C)ccc1n2C	-8%	2%	nt	nt
Cn1nnnc1SCC(=O)Nc1ccc(Br)cc1Br	16%	nt	nt	nt
CC(=O)C1=C(C)OC(N)=C(C#N)C1c1ccco1 (stereo not given)	-4%	13µM*	-2	-26
O=C(Nc1cccc(Br)c1)c1ccn[nH]1	37%	17%	45*	35*
O=C1C(=O)N(CCCN2CCOCC2)C(c2cccs2)/C1=C(/O)c1ccc2c(c1)OCO2 (stereo not given)	nt	-35%	29*	16
CCOc1ccc(C(c2c(O)cc(C)n(CCOC)c2=O)N2CCN(c3ccccc3F)CC2)cc1 (stereo not given)	-26%	10µM*	nt	nt
CCOc1ccc(NC(=O)c2cc(=O)c3cc(CC)ccc3o2)cc1	7%	7%	nt	nt
CN(C)CCNC(=O)c1cc2c(s1)-c1ccccc1OC2	41%	7%	40*	47*
CCc1cc2c(=O)n(Cc3ccco3)c(SCC(=O)NCC3CCCO3)nc2s1 (stereo not given)	25µM*	-32%	-3	-2
CS(=O)(=O)N(CC(=O)N1CCCC1)Cc1ccc(F)cc1	4%	40µM*	-3	-9
O=C(NCc1ccc(F)cc1)C1CCCN(c2nc3ccsc3c(=O)s2)C1 (stereo not given)	?	3%	-3	-10
COc1ccc(-c2nnc(SCC(=O)N3CCCCC3)o2)cc1	46%	7%	12	26
Cc1nc2sc(C(=O)Nc3ccc(F)cc3)c(N)c2c(-c2ccc(Br)cc2)c1C(=O)Nc1ccc(Cl)cc1	10%	-2%	nt	nt
O=C(N=C1N=C2C=CC(Br)=CN2Cc2ccccc21)c1ccc([N+](=O)[O-])cc1[N+](=O)[O-]	26%	-16%	40*	61*
C=CCNC(=S)Nc1cccc([N+](=O)[O-])c1	5%	32µM*	-4	-9
CCOC(=O)CSc1nnc(NC(=O)c2cc([N+](=O)[O-])cc([N+](=O)[O-])c2)s1	35µM*	-13%	-2	-4
Cc1ccc2nc(NC(=O)c3ccc(-c4nc5ccccc5s4)s3)sc2c1	18%	-6%	51*	86*
Cc1cc(C)c(S(=O)(=O)NCC(c2ccco2)S(=O)(=O)c2ccccc2)c(C)c1 (stereo not given)	51%	18µM*	nt	nt
OCc1cnc(SCc2cccc(F)c2)n1Cc1ccc(F)cc1	-10%	21%	nt	nt
C/C=C/C=C/C(=O)Nc1cccc(C2=NOC3(C2)C[C@H](C(N)=O)N(C(=O)CC(c2ccccc2)c2ccccc2)C3)c1 (stereo not given in full)	nt	?	-3	4
CCCN1C(C)C(C(=O)OCC)=CN(Cc2cccc(I)c2)S1(=O)=O (stereo not given)	4µM*	nt	nt	nt
CCc1[nH]nc(C(=O)N2CCCC(C(=O)c3cccc(OC(C)C)c3)C2)c1C (stereo not given)	-1%	-1%	24*	51*
Cc1ccc(C2=NC3(CCCC3)NC2=S)cc1	29%	0%	22*	91
Cc1c(-c2cccc(NC(=O)Nc3ccccc3)c2)nc2ncccn12	19%	9%	nt	nt
SMILES	FMDV inh	Sm TGR inh	Cycloheximide cs	Shiga toxin inh
CC(=NNc1nc2ccccc2o1)c1ncccn1	-4%	nt	nt	nt
O=C(Nc1ncccc1Cl)c1ccc2c(c1)OCCO2	50%	5%	32*	84*
C#CCNC(=O)c1ccc(OCc2ccccc2)cc1Cl	17%	5%	19	58*
Cc1cnc(SCC2CCCO2)nc1C1CCCN(C(=O)C2=NNC(=O)CC2)C1 (stereo not given)	-4%	nt	nt	nt
CCn1c(SCC(=O)Nc2nc(-c3ccc(C)cc3)cs2)nnc1-c1ccccc1	13µM*	-13%	-1	4
COc1cc(OC)c(OC)cc1CNc1sc2c(c1C(=O)Nc1ccccc1OC)CCC2	0%	-23%	nt	nt
O=C(CC1(O)C(=O)N(CCc2ccccc2)c2ccc(Br)cc21)c1ccc(F)cc1 (stereo not given)	4%	-2%	nt	nt
COCCn1nnnc1C(c1cc2ccc(OC)cc2[nH]c1=O)N1CCN(C2CCCCC2)CC1 (stereo not given)	7%	5%	-1	-13
CCc1nc2ccc(C(=O)O)cc2nc1CC	?	-14%	91*	91*
COc1ccc(-n2ncc3c(NC4CCCC4)ncnc32)cc1	-33%	-2%	nt	nt
Cc1c(C(=O)c2ccc(F)cc2F)c2ccccn2c1CCC#N	-7%	35µM*	12	9

Screens as filed in PubChem BioAssay.
